Data taken from the supplement of paper PMC10849652.
Of roughly 7,900 targets only a part is listed; those with a hit were picked by preference. About 0.6% of all pairs of compound and target were hits. Unmarked numbers belong to inactive results.

Key:
Assay in all cases: log2 fold change, soluble protein after heating vs DMSO (PISA); higher = thermal stabilisation; K562 cells, 10 uM, 30 min; active = over 0.2 and 3.5 SD of the protein, either way, in both replicates (recomputed)
volasertib = compound: CC[C@@H]1C(=O)N(C)c2cnc(Nc3ccc(C(=O)N[C@H]4CC[C@H](N5CCN(CC6CC6)CC5)CC4)cc3OC)nc2N1C(C)C [volasertib]
Procedure, shortened: (§1)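 K562 cells at 2×10^6 cells/mL were exposed to 10 μM compound for 30 min, then aliquots were heated for 3 min across 48°C-58°C, pooled, and extracted in PBS containing 0.5% NP-40 at 4°C. The supernatant after 21,000xg for 90 min was taken as soluble protein and measured by TMTpro 16plex LC-MS/MS with channel sums equalised. Thermal stability is reported relative to control samples, with values from duplicates. Fold changes are given on a log2 scale.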

[1] = compound: CCn1c(C(=O)N(C2CC2)C2CC2)cc2c3c(ncn3C)c(Nc3cc(C)n(C)n3)nc21
Procedure, shortened: as §1

[2] = compound: CCn1cc(-c2ccnc3[nH]c(-c4cccc(CN(C)C)c4)cc23)c(-c2ccc(NC(=O)N(C)C)cc2)n1
Procedure, shortened: as §1

[3] = compound: CN(C)CC(=O)Nc1ccc2[nH]c(=O)c3ccccc3c2c1
Procedure, shortened: as §1

rosiglitazone = compound: CN(CCOC1=CC=C(C=C1)C[C@H]2C(=O)NC(=O)S2)C3=CC=CC=N3 (racemic) [rosiglitazone]
Procedure, shortened: as §1

[4] = compound: CN1C2=C(C3=C1C(=O)N(N=C3)CC4=CC(=CC=C4)N)SC(=C2)S(=O)C
Procedure, shortened: as §1

[5] = compound: CN1CCC(CNc2ccc3ncc(-c4cccc(OC(F)(F)F)c4)n3n2)CC1
Procedure, shortened: as §1

saracatinib = compound: CN1CCN(CCOc2cc(OC3CCOCC3)c3c(Nc4c(Cl)ccc5c4OCO5)ncnc3c2)CC1 [saracatinib]
Procedure, shortened: as §1

alvocidib = compound: CN1CC[C@H](c2c(O)cc(O)c3c(=O)cc(-c4ccccc4Cl)oc23)[C@H](O)C1 [alvocidib]
Procedure, shortened: as §1

[6] = compound: CNC(=O)C1=CC=CC=C1NC2=NC(=NC=C2Cl)NC3=C(C=C(C=C3)N4CCOCC4)OC
Procedure, shortened: as §1

defactinib = compound: CNC(=O)c1ccc(Nc2ncc(C(F)(F)F)c(NCc3nccnc3N(C)S(C)(=O)=O)n2)cc1 [defactinib]
Procedure, shortened: as §1

[7] = compound: CNc1nc(-c2ccc3c(N)n[nH]c3c2)cc(N2C[C@@H](C(=O)NC3CCCCC3)CC[C@H]2C)n1
Procedure, shortened: as §1

[8] = compound: COC(=O)[C@H](CCSC)NC(=O)C1=C(C=C(C=C1)NC[C@H](CS)N)C2=CC=CC=C2
Procedure, shortened: as §1

[9] = compound: CC[C@@H]1C(=O)N(C)c2cnc(Nc3ccc(C(=O)NC4CCN(C)CC4)cc3OC)nc2N1C1CCCC1
Procedure, shortened: as §1

[10] = compound: CC[C@H](C)N1C=C(C2=C(C=C(C=C21)C3=CN=C(C=C3)N4CCNCC4)C(=O)NCC5=C(C=C(NC5=O)C)C)C
Procedure, shortened: as §1

epoxomicin = compound: CC[C@H](C)[C@@H](C(=O)N[C@@H]([C@@H](C)O)C(=O)N[C@@H](CC(C)C)C(=O)[C@]1(CO1)C)NC(=O)[C@H]([C@@H](C)CC)N(C)C(=O)C [epoxomicin]
Procedure, shortened: as §1

sotrastaurin = compound: CN1CCN(c2nc(C3=C(c4c[nH]c5ccccc45)C(=O)NC3=O)c3ccccc3n2)CC1 [sotrastaurin]
Procedure, shortened: as §1

Tubastatin A = compound: CN1CCc2c(c3ccccc3n2Cc2ccc(C(=O)NO)cc2)C1 [Tubastatin A]
Procedure, shortened: as §1

rucaparib = compound: CNCc1ccc(-c2[nH]c3cc(F)cc4c3c2CCNC4=O)cc1 [rucaparib]
Procedure, shortened: as §1

encorafenib = compound: COC(=O)N[C@@H](C)CNc1nccc(-c2cn(C(C)C)nc2-c2cc(Cl)cc(NS(C)(=O)=O)c2F)n1 [encorafenib]
Procedure, shortened: as §1

UniProt Q6J4K2, sequence (Q6J4K2 whole entry, looked up): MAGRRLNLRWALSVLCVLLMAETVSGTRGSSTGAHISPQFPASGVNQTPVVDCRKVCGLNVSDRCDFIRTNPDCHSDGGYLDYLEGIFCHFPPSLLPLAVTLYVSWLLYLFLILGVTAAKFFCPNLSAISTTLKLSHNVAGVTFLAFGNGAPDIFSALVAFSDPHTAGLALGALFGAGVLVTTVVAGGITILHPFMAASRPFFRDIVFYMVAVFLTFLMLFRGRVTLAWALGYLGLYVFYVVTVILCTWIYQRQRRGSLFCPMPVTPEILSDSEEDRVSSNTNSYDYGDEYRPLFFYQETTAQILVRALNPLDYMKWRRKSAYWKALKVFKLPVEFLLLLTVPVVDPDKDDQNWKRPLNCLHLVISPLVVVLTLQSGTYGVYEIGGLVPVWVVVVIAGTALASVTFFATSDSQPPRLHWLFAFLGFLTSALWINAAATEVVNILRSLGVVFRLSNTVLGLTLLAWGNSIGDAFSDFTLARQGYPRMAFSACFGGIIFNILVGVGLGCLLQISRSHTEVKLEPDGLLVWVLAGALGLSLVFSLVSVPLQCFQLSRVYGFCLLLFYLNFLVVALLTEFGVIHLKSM
UniProt Q9H5L6, sequence (Q9H5L6 whole entry, looked up): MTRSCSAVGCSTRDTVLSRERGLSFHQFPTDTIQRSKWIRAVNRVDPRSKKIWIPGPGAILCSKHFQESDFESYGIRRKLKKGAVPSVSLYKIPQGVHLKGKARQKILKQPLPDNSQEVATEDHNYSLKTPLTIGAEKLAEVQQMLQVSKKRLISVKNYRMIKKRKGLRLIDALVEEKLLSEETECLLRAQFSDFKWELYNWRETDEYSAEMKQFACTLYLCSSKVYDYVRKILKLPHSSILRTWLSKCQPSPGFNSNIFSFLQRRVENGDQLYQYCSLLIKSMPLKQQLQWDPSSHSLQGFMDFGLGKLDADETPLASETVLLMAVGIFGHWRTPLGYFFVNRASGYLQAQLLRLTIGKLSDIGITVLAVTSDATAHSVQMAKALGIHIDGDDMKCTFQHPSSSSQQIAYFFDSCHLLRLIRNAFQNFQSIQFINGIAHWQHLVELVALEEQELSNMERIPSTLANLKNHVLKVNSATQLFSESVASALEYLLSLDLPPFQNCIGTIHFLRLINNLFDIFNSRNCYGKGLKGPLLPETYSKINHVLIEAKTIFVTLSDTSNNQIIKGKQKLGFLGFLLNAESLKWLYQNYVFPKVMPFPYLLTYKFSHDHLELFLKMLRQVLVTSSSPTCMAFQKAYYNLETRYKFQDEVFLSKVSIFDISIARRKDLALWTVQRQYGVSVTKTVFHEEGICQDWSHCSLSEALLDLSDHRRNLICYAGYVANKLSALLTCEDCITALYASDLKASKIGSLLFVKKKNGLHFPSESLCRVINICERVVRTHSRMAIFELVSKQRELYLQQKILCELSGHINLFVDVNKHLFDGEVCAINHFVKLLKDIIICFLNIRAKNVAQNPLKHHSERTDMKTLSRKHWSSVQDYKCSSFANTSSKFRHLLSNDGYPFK
UniProt O94768, sequence (O94768 whole entry, looked up): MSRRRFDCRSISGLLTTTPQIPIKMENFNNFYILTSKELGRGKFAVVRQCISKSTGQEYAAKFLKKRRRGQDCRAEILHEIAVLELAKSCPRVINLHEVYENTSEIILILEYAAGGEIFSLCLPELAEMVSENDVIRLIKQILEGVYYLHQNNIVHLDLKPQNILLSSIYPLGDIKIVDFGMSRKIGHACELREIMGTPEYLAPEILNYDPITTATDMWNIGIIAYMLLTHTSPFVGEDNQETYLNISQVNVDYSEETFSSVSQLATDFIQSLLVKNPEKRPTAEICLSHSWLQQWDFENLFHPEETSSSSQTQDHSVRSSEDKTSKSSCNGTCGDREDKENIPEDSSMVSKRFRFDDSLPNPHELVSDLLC
UniProt Q9Y6J9, sequence (Q9Y6J9 whole entry, looked up): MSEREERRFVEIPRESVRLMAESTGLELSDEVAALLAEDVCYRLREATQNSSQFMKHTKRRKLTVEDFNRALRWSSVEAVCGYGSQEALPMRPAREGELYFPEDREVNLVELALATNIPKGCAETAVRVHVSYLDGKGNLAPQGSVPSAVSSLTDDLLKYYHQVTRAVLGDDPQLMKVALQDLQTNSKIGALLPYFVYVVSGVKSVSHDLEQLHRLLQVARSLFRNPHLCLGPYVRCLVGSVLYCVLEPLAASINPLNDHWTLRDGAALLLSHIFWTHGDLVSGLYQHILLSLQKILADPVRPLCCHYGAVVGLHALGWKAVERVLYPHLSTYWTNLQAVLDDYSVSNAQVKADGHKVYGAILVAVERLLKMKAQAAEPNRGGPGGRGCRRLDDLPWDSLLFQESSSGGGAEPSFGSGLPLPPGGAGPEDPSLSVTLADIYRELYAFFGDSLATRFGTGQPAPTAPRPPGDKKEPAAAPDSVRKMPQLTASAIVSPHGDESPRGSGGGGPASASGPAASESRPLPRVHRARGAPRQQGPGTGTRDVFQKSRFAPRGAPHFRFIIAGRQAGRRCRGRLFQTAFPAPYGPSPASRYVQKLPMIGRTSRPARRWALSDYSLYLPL
UniProt Q92581, sequence (Q92581 whole entry, looked up): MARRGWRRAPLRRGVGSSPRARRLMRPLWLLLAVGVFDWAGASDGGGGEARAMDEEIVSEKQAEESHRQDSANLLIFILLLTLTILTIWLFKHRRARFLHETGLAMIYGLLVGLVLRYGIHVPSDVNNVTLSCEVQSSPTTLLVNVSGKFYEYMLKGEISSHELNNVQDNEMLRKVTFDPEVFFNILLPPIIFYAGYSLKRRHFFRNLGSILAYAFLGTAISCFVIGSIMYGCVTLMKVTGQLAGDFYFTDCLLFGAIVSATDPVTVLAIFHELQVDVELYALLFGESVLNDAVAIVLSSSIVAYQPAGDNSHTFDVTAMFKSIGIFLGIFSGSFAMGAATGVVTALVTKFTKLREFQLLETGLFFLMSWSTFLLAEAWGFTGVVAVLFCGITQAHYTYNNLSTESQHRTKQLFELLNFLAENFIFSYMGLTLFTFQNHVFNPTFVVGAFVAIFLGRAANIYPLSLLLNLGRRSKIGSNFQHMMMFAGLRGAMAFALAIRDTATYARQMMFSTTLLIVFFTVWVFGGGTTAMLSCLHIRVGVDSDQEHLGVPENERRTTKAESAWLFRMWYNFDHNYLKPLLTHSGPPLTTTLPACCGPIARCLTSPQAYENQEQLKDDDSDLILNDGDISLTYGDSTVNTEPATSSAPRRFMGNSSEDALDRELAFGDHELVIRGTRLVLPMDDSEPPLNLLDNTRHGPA
UniProt O60271, sequence (O60271 whole entry, looked up): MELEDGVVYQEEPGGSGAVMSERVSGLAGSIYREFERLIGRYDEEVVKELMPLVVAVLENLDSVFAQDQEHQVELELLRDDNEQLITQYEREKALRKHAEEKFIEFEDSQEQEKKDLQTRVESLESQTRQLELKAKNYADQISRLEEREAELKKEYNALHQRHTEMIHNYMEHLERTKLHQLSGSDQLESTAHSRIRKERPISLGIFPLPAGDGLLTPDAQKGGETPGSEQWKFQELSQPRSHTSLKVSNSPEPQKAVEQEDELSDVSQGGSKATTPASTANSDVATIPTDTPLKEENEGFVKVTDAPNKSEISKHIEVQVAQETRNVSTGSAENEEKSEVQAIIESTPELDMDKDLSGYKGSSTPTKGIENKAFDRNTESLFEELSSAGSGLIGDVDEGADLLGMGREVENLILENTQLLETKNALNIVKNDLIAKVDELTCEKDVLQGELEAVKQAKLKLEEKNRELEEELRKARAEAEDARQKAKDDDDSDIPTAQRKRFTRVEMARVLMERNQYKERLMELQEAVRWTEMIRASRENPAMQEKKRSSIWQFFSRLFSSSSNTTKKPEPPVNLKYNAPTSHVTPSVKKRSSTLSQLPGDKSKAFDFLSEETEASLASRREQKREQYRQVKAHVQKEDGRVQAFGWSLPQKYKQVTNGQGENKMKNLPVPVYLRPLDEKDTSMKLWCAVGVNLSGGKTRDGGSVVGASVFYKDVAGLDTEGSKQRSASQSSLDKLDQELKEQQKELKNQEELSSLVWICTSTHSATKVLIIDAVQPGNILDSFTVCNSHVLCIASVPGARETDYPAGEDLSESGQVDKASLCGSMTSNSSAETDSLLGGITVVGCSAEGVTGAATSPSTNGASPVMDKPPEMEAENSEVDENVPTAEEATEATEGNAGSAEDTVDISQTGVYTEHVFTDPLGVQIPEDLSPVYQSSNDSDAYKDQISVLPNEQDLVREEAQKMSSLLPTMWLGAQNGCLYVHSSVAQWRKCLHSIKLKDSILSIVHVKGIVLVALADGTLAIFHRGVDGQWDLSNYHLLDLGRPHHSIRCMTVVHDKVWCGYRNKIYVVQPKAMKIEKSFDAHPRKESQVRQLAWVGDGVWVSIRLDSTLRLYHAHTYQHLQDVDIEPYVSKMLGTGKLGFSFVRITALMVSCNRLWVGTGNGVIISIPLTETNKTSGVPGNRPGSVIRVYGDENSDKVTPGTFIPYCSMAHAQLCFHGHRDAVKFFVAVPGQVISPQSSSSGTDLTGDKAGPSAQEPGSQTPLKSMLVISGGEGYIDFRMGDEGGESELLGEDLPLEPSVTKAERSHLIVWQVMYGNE
UniProt Q56A73, sequence (Q56A73 whole entry, looked up): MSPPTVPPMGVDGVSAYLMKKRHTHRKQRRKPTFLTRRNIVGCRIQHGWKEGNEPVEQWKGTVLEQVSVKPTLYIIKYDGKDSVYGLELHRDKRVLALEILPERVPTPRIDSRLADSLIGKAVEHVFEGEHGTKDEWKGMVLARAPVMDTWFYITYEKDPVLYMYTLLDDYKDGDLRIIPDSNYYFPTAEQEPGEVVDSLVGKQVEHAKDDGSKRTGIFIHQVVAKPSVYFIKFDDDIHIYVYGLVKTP

| Target | log2 fold change (volasertib) | log2 fold change [1] | log2 fold change [2] | log2 fold change [3] | log2 fold change (rosiglitazone) | log2 fold change [4] | log2 fold change [5] | log2 fold change (saracatinib) | log2 fold change (alvocidib) | log2 fold change [6] | log2 fold change (defactinib) | log2 fold change [7] | log2 fold change [8] | log2 fold change [9] | log2 fold change [10] | log2 fold change (epoxomicin) | log2 fold change (sotrastaurin) | log2 fold change (Tubastatin A) | log2 fold change (rucaparib) | log2 fold change (encorafenib) |
| --- | --- | --- | --- | --- | --- | --- | --- | --- | --- | --- | --- | --- | --- | --- | --- | --- | --- | --- | --- | --- |
| SLC8B1 (UniProt Q6J4K2) | 0.156 | 0.09 | 0.091 | -0.005 | 0.058 | 0.086 | -0.509 | 0.036 | 0.012 | -0.019 | 0.029 | -0.176 | -0.028 |  |  |  |  |  |  |  |
| SYNE1 (UniProt Q8NF91) |  | -0.142 | -0.113 | 0.042 | 0.031 | 0.051 | -0.208 | -0.054 | 0.011 | -0.14 | -0.092 | 0.045 | 0.076 | -0.01 | -0.048 | 0.047 | -0.086 | 0.193 | -0.039 | -0.101 |
| SLC9A6 isoform 3 (UniProt Q92581) | -0.045 | 0.045 |  |  | -0.091 | 0.008 |  | 0.128 | -0.044 | 0.104 |  | -0.107 |  | -0.041 |  |  |  | 0.04 | 0.165 | -0.162 |
| SOX5 (UniProt P35711) | -0.082 | 0.099 |  | -0.062 | 0.046 |  |  |  | -0.163 | -0.053 | -0.224 |  | 0.064 |  | 0.014 |  | -0.014 | 0.263 |  |  |
| THAP9 (UniProt Q9H5L6) |  |  |  |  | 0.008 | -0.039 |  | 0.039 | -0.087 |  |  | 0.186 |  |  | -0.167 |  |  |  |  |  |
| TK1 (UniProt K7ERV3) | 0.055 |  | -0.014 | 0.084 | 0.035 | -0.024 | 0.005 | 0.037 | -0.009 |  | 0 | -0.058 | -0.003 |  | -0.163 | 0.007 | 0.011 | -0.013 |  |  |
| TBC1D2 (UniProt Q9BYX2) |  |  | 0.087 |  |  |  | -0.019 |  |  |  |  |  |  | -0.055 |  | -0.238 |  |  | 0.264 | 0.122 |
| SPIN4 (UniProt Q56A73) |  | 0.291 |  |  |  |  |  |  |  | -0.199 |  |  |  |  |  |  |  |  |  |  |
| STK17B (UniProt O94768) |  | -0.099 |  |  | 0.07 |  |  |  |  | -1.03 (active) |  |  |  |  |  |  |  |  |  |  |
| SPAG9 isoform 4 (UniProt O60271) |  | -0.066 |  | -0.093 | -0.029 |  |  |  | 0.037 | 0.081 | 0.018 |  | 0.088 | -0.192 | 0.093 |  | -0.171 | -0.103 | 0.113 | 0.022 |
| TAF6L (UniProt Q9Y6J9) | -0.537 (active) | -0.179 | -0.04 |  |  | 0.081 | -0.126 | 0.148 | -0.055 | -0.044 |  | 0.035 |  |  | 0.118 |  | -0.2 | -0.012 |  |  |
| SSB (UniProt E7ERC4) |  |  | -0.076 | -0.154 |  | -0.34 | 0.266 | -0.05 |  |  | -0.205 | 0.018 | -0.092 |  |  |  |  |  |  |  |
